Measurements published in PubChem BioAssay (NCATS).
Results filed as inconclusive are left out. A number with no mark means an inactive call. The source made the active and inactive calls. Calls come from the whole dose curve; as a rule, active = well fitted inhibition curve with a large enough effect; inconclusive = small, poorly fitted or top-dose-only effect; inactive = flat fitted curve, though single readings scatter.

The compounds below were run on HEK293 (assay: Cytotoxic Profiling of Annotated Libraries Using Quantitative High-Throughput Screening (AID 1296008; note: nearly all actives have a fitted effect of over 60% in size)). Settings: Five cell lines viability, CellTiter-Glo ATP luminescence, 48-72 h; max response: stronger effect = lower value.
How it was run: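 Compounds were pin-transferred onto cells and incubated 48 or 72 hr at 37 degree Celsius, 95% humidity. CellTiter-Glo was added, plates sat 10 min at room temperature, then ATP-coupled luminescence was imaged as the viability read-out.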
% is set by controls: 0 for no effect and ±100 for the full control effect; potency is the fitted concentration of half-maximal effect.

Row | SMILES | outcome | max response | Potency
1 | O=C1NC(Cc2c[nH]c3ccccc23)C(=O)NC1Cc1c[nH]c2ccccc12 (stereo not given) | inactive | – | –
2 | O=C(O)C1CN(Cc2ccc(-c3nc4cc(Cc5ccccc5F)ccc4s3)c(F)c2)C1 | – | -0.852% | –
3 | O=C(O[C@H]1[C@@H]2C[C@@H]3OC[C@](O)([C@@H]1Cl)[C@H]2C(O[C@@H]1O[C@H](CO)[C@@H](O)[C@H](O)[C@H]1O)O3)c1ccc(O)c(O)c1 (stereo not given in full) | – | -2.09% | –
4 | CC(C)c1c2cc(-c3ccnc(NC4CCC(NC5CCOCC5)CC4)n3)ccc2nn1C (stereo not given) | – | – | 0.13 µM (active)
5 | O=C(NCc1ccccn1)Nc1nnc(-c2ccco2)o1 | – | -0.62% | –
6 | CC(=O)OC/C=C(\C)C(CC1C(C)=C(OC(C)=O)C(=O)C2C(C)(C)C(O)CCC12C)OC(C)=O (stereo not given) | – | -0.0321% | –
7 | Cc1cc(Nc2ncc3cc(-c4c(Cl)cccc4Cl)c(=O)n(C)c3n2)ccc1F | – | – | 2.31 µM (active)
8 | C/C=C/C(O)C1OC(=O)CC1Nc1ccc(C(=O)O)cc1 (stereo not given) | – | 4.45% | –
9 | COc1ncc2cc(C(=O)Nc3cc(C(=O)NCc4cccc(Cl)c4)ccc3Cl)c(=O)[nH]c2n1 | – | -14.6% | –
10 | C[C@@H]1O[C@@H](O[C@H]2[C@H](O[C@H]3[C@H](O)[C@@H](C(=O)O)O[C@@H](O[C@H]4CC[C@@]5(C)C(CC[C@]6(C)C5CC[C@]57OC[C@@]8(CCC(C)(C)CC85)[C@H](O)C[C@]76C)C4(C)C)[C@@H]3O[C@@H]3O[C@H](CO)[C@@H](O[C@@H]4OC[C@@H](O)[C@H](O)[C@H]4O)[C@H](O)[C@H]3O)O[C@H](CO)[C@H](O)[C@@H]2O)[C@H](O)[C@H](O)[C@H]1O (stereo not given in full) | – | -0.169% | –
